Laboratory results from PubChem BioAssay (NCI).
Compounds without any hit were thinned out: in the full panel of roughly 83,000, 20% have a hit.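 Interpretation: 100, growth as untreated; towards 0, rising growth inhibition; 0, no net growth; 0 to -100, cell death. Compounds scoring below 10 were considered active.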 Values without a mark were called inactive. Activity calls are given as the source filed them.

Assays:
Assay in all cases: NCI-60 one-dose screen, 48 h (100 = growth as untreated, 0 = no growth, -100 = all killed)
Details in all cases: 10 µM unless noted
[1] = tested on: SR leukemia
[2] = tested on: OVCAR-8 ovarian
[3] = tested on: OVCAR-5 ovarian
[4] = tested on: OVCAR-4 ovarian
[5] = tested on: SK-OV-3 ovarian
[6] = tested on: IGROV1 ovarian
[7] = tested on: OVCAR-3 ovarian
[8] = tested on: HS 578T breast
[9] = tested on: NCI/ADR-RES ovarian
[10] = tested on: RPMI-8226 leukemia

SMILES	growth [1]	growth [2]	growth [3] [%]	growth [4]	growth [5]	growth [6]	growth [7]	growth [8]	growth [9]	growth [10]
CC(C)(C)n1cc(-c2ccnc(NCCCNS(=O)(=O)c3ccc(F)cc3)c2)c(-c2cccc(O)c2)n1	13.8%	51.5%	65	53.9%	83.8%	51.1%	56.1%	52.4%	53%	
COc1ccc(-c2cc(-c3ccccc3)nc(SCCCC(=O)NO)n2)cc1OC	4.39% (active)	5.05% (active)	11	6.41% (active)	-0.339% (active)	15.6%	-22.7% (active)	18%	-12.3% (active)	
NC(=N\N=C/c1ccc(O)cc1)/C(N)=N\N=C/c1ccc(O)cc1	33.7%	73.9%		74.4%	82.6%	79.4%	92%	99%	58.5%	65.3%
COc1ccc(-c2cnnn2-c2nonc2-n2cccc2)cc1OC	-4.66% (active)	66.5%		90.6%	61.8%	62.4%	30.2%	82.5%	18.3%	52.2%
CC12CCC3C4(C)COC(c5ccco5)OC4CCC3(C)C1CC(C1=CCOC1=O)O2 (stereo not drawn)	95.7%	108%	99.8	103%	121%	93.8%	105%	107%	98.5%	
Cc1ccc(S(=O)(=O)NCCNc2cc(-c3cn(C(C)(C)C)nc3-c3cccc(O)c3)ccn2)cc1	51.7%	79%	80	67.3%	91.4%	75.2%	81.7%	76.6%	67%	
O=S(=O)(NCCNc1nccc(-c2c(-c3ccc(O)cc3)nc3sccn23)n1)c1cccc2ccccc12		95.4%	114	91.6%	106%	105%	117%	110%	102%	92.5%
O=S(=O)(NCCCNc1nccc(-n2ccc3cccnc32)n1)c1cccc(C(F)(F)F)c1	103%	105%	101		112%	107%	112%	100%	101%	
O=c1c2sc3ncccc3c2nnn1-c1ccccc1		104%	101	103%	105%	106%	112%	108%	107%	99%
CCOC(=O)c1cn2c3c(cccc3c1=O)C(=O)/C(=C/c1cccc(Cl)c1Cl)C2		95.7%	102	100%	86.1%	99.7%	113%	100%	101%	92.4%
COc1cc(Nc2ncccc2C(=O)NCc2cn(Cc3cccc(Oc4ccccc4)c3)nn2)cc(OC)c1	25.3%	53.9%	83.2	70.6%	41.9%	58.5%	-2.42% (active)	49.1%	9.54% (active)	
CCCCCCCC/C=C/CCCCCCCC1=NC(C)(C)CN1C(C)(C)CO		37.1%	65.1	42.5%	70.3%	1.53% (active)	55.4%	65.9%	56%	-21.7% (active)
O=C1c2c(Cl)c(Cl)c(Cl)c(Cl)c2C(=O)C2(Cl)CC=CCC12Cl (stereo not drawn)		-34.9% (active)	95.7	-59.1% (active)	105%	-58.7% (active)	-93.5% (active)	46.7%	32.7%	-32.2% (active)
COc1cc(-c2nn(-c3cccc(NC(=O)c4ccc(N5CCOCC5)c(C(F)(F)F)c4)c3)cc2-c2ccncc2)ccc1Cl		5.23% (active)	34.7	52.3%	1.88% (active)	41.8%	-29.8% (active)	-13.6% (active)	-7.13% (active)	8.3% (active)
C=CCn1c2ccccc2c2c3c(c4c5ccccc5n(CC=C)c4c21)C(=O)N(O)C3=O		22.9%	86.4	45.8%	33.9%	-15.6% (active)	33.2%	77.2%	2.91% (active)	24.4%
COc1ccc(Nc2[nH]n3c(=O)cc(-c4ccccc4)nc3c2C(=O)Nc2ccc(C)cc2)c(OC)c1		79.4%	92	89.6%	91.2%	102%	98.7%	78.1%	108%	108%
